Drawing on PubChem BioAssay AID624417 (National Center for Advancing Translational Sciences (NCATS), 2012), this text covers Potency for 66 compounds.

Out of some 410,000 compounds screened, about 6,400 (1.6%) were called active. A call without a number means that no potency is given here. Not shown: some 20% with an inconclusive outcome. Calls follow the shape of the dose curve; as a rule, active = well fitted inhibition curve with a large enough effect; inconclusive = small, poorly fitted or top-dose-only effect; inactive = no such curve, though single readings can be large or run the other way. The full list was thinned out, with actives kept by preference.
Potency is read from the fitted curve at half-maximal effect.

Glucagon-like peptide 1 receptor (Homo sapiens), sequence (P43220 whole entry, looked up): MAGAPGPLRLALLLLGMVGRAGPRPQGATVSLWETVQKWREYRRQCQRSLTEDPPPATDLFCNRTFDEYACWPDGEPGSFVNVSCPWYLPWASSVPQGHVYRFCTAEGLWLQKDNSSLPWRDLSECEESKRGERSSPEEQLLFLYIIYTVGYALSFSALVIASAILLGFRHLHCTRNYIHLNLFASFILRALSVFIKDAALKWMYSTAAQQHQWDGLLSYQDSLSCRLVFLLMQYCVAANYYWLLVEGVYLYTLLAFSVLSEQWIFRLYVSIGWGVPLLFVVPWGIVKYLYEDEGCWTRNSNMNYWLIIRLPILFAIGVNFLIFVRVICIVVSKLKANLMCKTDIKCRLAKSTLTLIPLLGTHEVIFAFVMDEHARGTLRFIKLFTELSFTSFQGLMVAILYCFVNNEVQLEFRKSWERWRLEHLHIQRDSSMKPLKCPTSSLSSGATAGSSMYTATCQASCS

The target in the assay is Glucagon-like peptide 1 receptor (Homo sapiens) (UniProt P43220). The assay can be described thus: qHTS of GLP-1 Receptor Inverse Agonists (Inhibition Mode). Also: nearly all actives have a fitted effect of over 55% in size. To be noted: HEK293 GLP-1R CRE-luciferase, luminescence, 24 h, GLP-1R form is constitutively active; series mostly up to 38.3 µM. A digest of the protocol:
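Cells are plated, allowed 12 hours at 37 deg C, then treated with compounds for 24 hr before luciferase detection reagent is added and luminescence is read after 12 min at room temperature. The HEK293 line carries constitutively active GLP-1R with a cAMP-responsive reporter.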
In general terms: Quantitative high-throughput screening tests each substance at several concentrations.
In the case of `C[C@]12c3[nH]c4ccc(Cl)cc4c3CCN1C(=O)[C@@H](CC(=O)NCCCn1ccnc1)C[C@@H]2C(=O)N1CCOCC1`, the Potency entry is “inactive”.

For the compound `CCN1C(=O)[C@@H]2[C@@H]3CN(S(=O)(=O)c4ccccc4C)[C@@H](c4ccc(Cl)cc4)[C@@H]3C(=O)C[C@@H]2C1=O`, the Potency result was “inactive”.

Regarding `CCN1CCCC1CNC(=O)c1ccc2c(c1)NC(=O)/C(=C\c1ccccc1F)S2` (stereo unspecified), the Potency was 11.2 µM (active).

In the case of `Cc1cccc(N(CC(=O)N2CCCC2)S(C)(=O)=O)c1C`, the Potency entry was “inactive”.

With `Cc1nccn1-c1ccc(NC(=O)[C@H]2O[C@@H](n3ccc(=O)[nH]c3=O)[C@H](O)[C@@H]2O)cc1`, the Potency entry was “inactive”.

As for `Cc1ccc(-c2nc3c(Cl)cc(C(F)(F)F)cn3c2Cc2cccc(Cl)c2)cc1`, the Potency result was “inactive”.

For the compound `CCCCN(C)C(=O)C1CCN(Cc2ccccn2)CC1`, the Potency entry is “inactive”.

Take `Cc1ccc(-c2nn(-c3ccccc3)cc2/C=C/C(=O)Nc2cccc(S(N)(=O)=O)c2)cc1`: the Potency is 5.01 µM (active).

In the case of `COc1cc(NC(=O)C2=C(C)OCCS2)c(Cl)cc1C(=O)NCCCN1CCCC(C)C1` (stereo unspecified), the Potency result is “inactive”.

Take `CN(C)CCNC(=O)/C(=C/c1cccc([N+](=O)[O-])c1)NC(=O)c1ccccc1`: the Potency entry is “inactive”.

For `COc1ccccc1N1CCN(CCCCOc2ccc(F)cc2)CC1`, the Potency was 12.6 µM (active).

On to `CCc1cccc(C)c1NS(=O)(=O)c1cc(Br)cnc1N`, for which the Potency is 10 µM (active).

Take `CCc1ccccc1NC(=S)N(CCN1CCCCCC1)Cc1ccco1`: the Potency entry was “inactive”.

As for `COc1ccccc1-n1c(SCC(=O)Nc2ccc(Cl)cc2)nc(O)c(Cc2ccccc2)c1=O`, the Potency result is “inactive”.

`COc1cc(C(C)=O)ccc1OC(=O)CN1C(=O)c2ccccc2C1=O`: the Potency entry is “inactive”.

For `O=C(NCCCN1CCOCC1)c1cc(-c2ccc(Cl)cc2)on1`, the Potency result was “inactive”.

For `Cc1c(NC(=O)CSc2nnc(-c3cccnc3)n2N)c(=O)n(-c2ccccc2)n1C`, the Potency result was “inactive”.

As to `Cc1cccc(C)c1NC(=O)COC(=O)c1c(C)nn(-c2ccccc2)c1C`, the Potency entry is “inactive”.

For `Cc1ccccc1CN1C(=O)c2ccccc2Sc2ccc(C(=O)NCCCN3CCOCC3)cc21`, the Potency result is “inactive”.

As to `Cc1ccc(C)c(OCC(=O)N2CCN(C(=O)c3ccco3)CC2)c1`, the Potency entry was “inactive”.

For `Cc1ccc(C(=O)N[C@H](C(=O)N2CCN(c3ncccn3)CC2)C(C)C)cc1`, the Potency result was “inactive”.

Consider `O=C(NCc1ccc(F)cc1F)[C@@H]1CCCN1C(=O)[C@@H]1CCCN1C(=O)c1cccc(Cl)c1`, for which the Potency result was “inactive”.

For `CCC1(CC)Cc2ccccc2-c2nc(CCl)[nH]c(=O)c21`, the Potency entry is “inactive”.

As for `O=C(NC(Nc1nc2ccc([N+](=O)[O-])cc2s1)(C(F)(F)F)C(F)(F)F)c1ccccc1`, the Potency result is “inactive”.

For `CC(=O)N1CCN(Cc2cc(=O)oc3cc(C)ccc23)CC1`, the Potency result is “inactive”.

For `COc1ccc(C(=O)NCCCN2CCOCC2)cc1Br`, the Potency entry is “inactive”.

Take `CS(=O)(=O)c1cccc(-c2ccc3nncn3c2)c1`: the Potency result was “inactive”.

In the case of `CCOC(=O)N1CCN(C(=O)COc2ccc(Cl)cc2C)CC1`, the Potency result was “inactive”.

For `O=C(Nc1ccc(Cl)cn1)c1ccc2c(c1)OCCO2`, the Potency was 7.08 µM (active).

`Cc1cccc(Nc2nc(-c3ccccc3)cs2)n1`: the Potency is 3.16 µM (active).

Turning to `COc1cccc(-c2cnc3c(NC(C)=O)cc(-c4cccc(NC(C)=O)c4)cn23)c1`, the Potency entry was “inactive”.

Regarding `COc1cccc(-c2cc(NC(C)=O)c3ncc(-c4cccc(C(C)=O)c4)n3c2)c1`, the Potency entry was “inactive”.

Take `OC(CNCC1CCCO1)Cn1c2ccc(Br)cc2c2cc(Br)ccc21` (stereo unspecified): the Potency is 5.62 µM (active).

In the case of `CC1(C(=O)NS(=O)(=O)c2ccc(C#N)cc2)CCN1C(=O)c1ccc(C2CCCCC2)cc1` (stereo unspecified), the Potency entry is “inactive”.

`Cc1ccc(C(=O)NC(=S)NCCN2CCOCC2)cc1`: the Potency result is “inactive”.

`COc1ccccc1C(CNC(=O)c1cccc(NS(=O)(=O)c2ccc(Br)cc2)c1)N(C)C` (stereo unspecified): the Potency is 10 µM (active).

Take `CC(C)(C)C(=O)c1c(N)[nH]c(C(=O)c2ccccc2)c1-c1ccc(F)cc1`: the Potency entry was “inactive”.

As for `Oc1c(CN2CCN(c3ccc(F)cc3)CC2)cc(Cl)c2cccnc12`, the Potency was 2.51 µM (active).

For `CC(C)(C)S(=O)N1Cc2cc(C(=O)NCCCN3CCOCC3)nc(-c3cccc(-c4cc5ccccc5o4)c3)c2[C@H]1CCO` (stereo partly specified), the Potency result was “inactive”.

In the case of `O=C(CN1CCN(Cc2ccccc2)CC1)Nc1ccc(F)c(F)c1`, the Potency result is “inactive”.

On to `COc1cccc(-c2nc(CS(=O)(=O)CC(=O)N3CCN(c4cc(C)ccc4C)CC3)c(C)o2)c1`, for which the Potency is 7.94 µM (active).

Consider `Cc1cccc(CN2CCN(C3CN(Cc4ccccc4)S(=O)(=O)C3)CC2)c1` (stereo unspecified), for which the Potency entry is “inactive”.

With `Cc1ccc([N+](=O)[O-])cc1S(=O)(=O)N1CCCN(C)CC1`, the Potency entry is “inactive”.

Take `CC1CN(c2nc(Nc3ccccc3)nc(N)c2[N+](=O)[O-])CC(C)O1` (stereo unspecified): the Potency result is “inactive”.

In the case of `CC(=O)NCC(=O)N1CCCC(C(=O)c2ccc3c4c(cccc24)CC3)C1` (stereo unspecified), the Potency entry is “inactive”.

On to `O=C(NC1(C(F)(F)F)NC(=O)N(C2CCCCC2)C1=O)c1ccco1` (stereo unspecified), for which the Potency entry was “inactive”.

With `COc1ccc2c(c1)C=CC1(O2)N(CCO)c2ccccc2C1(C)C` (stereo unspecified), the Potency was 2.51 µM (active).

`O=C(O)c1ccccc1-c1cccc2nncn12`: the Potency result is “inactive”.

Consider `Cc1cc(OCC(=O)Nc2nccs2)c2c(C)c(C)c(=O)oc2c1`, for which the Potency entry was “inactive”.

As to `Cc1cc(Cl)ccc1NNC(=O)c1snnc1C`, the Potency is 2 µM (active).

Regarding `O=C(Nc1ccccc1)c1ccccc1Br`, the Potency result was “inactive”.

`Cc1ccccc1NC(=S)N(CCCN1CCOCC1)Cc1cccs1`: the Potency result is “inactive”.

As to `CCc1nc2ccc(C(=O)N3CCC(O)(Cc4ccccc4)CC3)cn2c1N(C)C(=O)Cc1ccccc1`, the Potency entry is “inactive”.

With `COC(=O)c1ccc2c(c1)S(=O)(=O)NC2C` (stereo unspecified), the Potency result is “inactive”.

With `O=C(c1ccc(CS(=O)Cc2ccccc2Cl)o1)N1CCN(c2ccccc2)CC1` (stereo unspecified), the Potency result was “inactive”.

As for `C[C@@H]1CN([C@H](C)CO)C(=O)CCCn2nncc2CO[C@@H]1CN(C)S(=O)(=O)c1cccc(C#N)c1`, the Potency result was “inactive”.

For the compound `O=c1[nH][nH]c2c1[C@H](c1ccc(Cl)cc1)O[C@H](CCc1ccccc1)C2`, the Potency was 10 µM (active).

Turning to `O=C(COC(=O)CCc1c[nH]c2ccccc12)Nc1cccc(Cl)c1`, the Potency result is “inactive”.

In the case of `CCCCOc1ccc(CSC(=N)N)cc1[N+](=O)[O-]`, the Potency entry was “inactive”.

For `O=C(Nc1cccc2cccnc12)c1cccc2c(Br)cccc12`, the Potency result was “inactive”.

For `COCCOCCn1cnc2ccccc21`, the Potency result is “inactive”.

As for `CCN(CC)C(=O)C1=C(C)N(Cc2ccc(OC)cc2)C(=O)C(CC(=O)NCc2ccco2)C1` (stereo unspecified), the Potency entry was “inactive”.

In the case of `CC1=C(C)CC(C(=O)NNC(=O)c2ccccc2O)C(C(=O)O)C1` (stereo unspecified), the Potency entry is “inactive”.

As for `Brc1ccc2nc(-c3ccccc3)c(Cc3ccccc3)n2c1`, the Potency result was “inactive”.

On to `O=C(CNS(=O)(=O)c1cccc(C(F)(F)F)c1)Nc1ccccc1F`, for which the Potency entry was “inactive”.

Take `Cc1ccc(S(=O)(=O)N(CC(=O)Nc2cccnc2)c2ccc(Br)cc2)cc1`: the Potency is 11.2 µM (active).
